Bioassay records as filed in PubChem.
DT40 TDP1 no CPT: qHTS for Inhibitors of human tyrosyl-DNA phosphodiesterase 1 (TDP1): qHTS in cells in absence of CPT; DT40 Tdp1-/- hTDP1 cells, no CPT, ATP luminescence, 48 h; Potency, µM (series often up to 46.2 µM), without a hit: top-dose activity change, negative = growth inhibition, actives largely listed as inhibitors; 420,000 compounds, 15% hits; AID 686978, 2013; note: potency is the fitted concentration of half-maximal effect; nearly all actives have a fitted effect of over 55% in size
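Growth of hTDP1-complemented DT40 Tdp1-knockout cells is measured by ATP luminescence after at least 48 hr compound exposure at 37 °C, with DMSO substituting for the 20 nM CPT used in the parallel screen.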
IL1B secr inh: qHTS for Inhibitors of Inflammasome Signaling: IL-1-beta AlphaLISA Primary Screen. THP-1 LPS/ATP IL-1B secretion, AlphaLISA, 16 h; active compounds read low. 360,000 compounds, 4.7% hits. activity change, % at 57.5 µM; in the data active = activity change below about -50%; inconclusive = mostly about -30% to -49%
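THP-1 cells pretreated 1 hr with compounds (up to 57.5 uM final), then stimulated with LPS (250 ng/mL final) plus ATP (1.25 mM final); secreted IL-1B measured by AlphaLISA after 16 hr, decreased signal indicating inhibition.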
HT1080 IDH1KD tx: qHTS for induction of synthetic lethality in tumor cells producing 2HG: qHTS for the HT-1080-IDH1KD cell line | HT-1080 IDH1 knockdown viability, ATP luminescence, 48 h | Potency, µM (titrated, usually from 46.1 µM), for inactives: at the top dose activity, negative = toxicity, hits mostly cytotoxic | 360,000 compounds, 2% hits | AID 686971, 2013;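 note: potency is the fitted concentration of half-maximal effect; 0% = DMSO wells and -100% = cell-free medium wells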
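In this qHTS, HT-1080 cells depleted of IDH1 are exposed for 48 h at 37 °C to compound titrations. Toxicity is scored from CellTiter-Glo luminescence, with DMSO as full viability and medium alone as none.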
DT40 TDP1 CPT: qHTS for Inhibitors of human tyrosyl-DNA phosphodiesterase 1 (TDP1): qHTS in cells in presence of CPT; chicken DT40 Tdp1-/-;hTDP1 cells + 20 nM CPT, ATP luminescence, 48 h; Potency, µM (titrated, usually from 46.2 µM), for inactives: at the top dose activity change, negative = growth inhibition, hits mostly inhibitors; 420,000 compounds, 12% hits; note: potency is the fitted concentration of half-maximal effect; nearly all actives have a fitted effect of over 55% in size
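Chicken DT40 Tdp1-/- cells complemented with human TDP1, 400 cells/well, exposed to compounds plus 20 nM camptothecin for at least 48 h at 37 C; viability read as ATP content by CellTiter-Glo luminescence.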
HT1080NT lethal: qHTS for induction of synthetic lethality in tumor cells producing 2HG: qHTS for the HT-1080-NT fibrosarcoma cell line | HT-1080-NT fibrosarcoma viability, CellTiter-Glo ATP luminescence, 48 h | Potency, µM (doses to about 46.1 µM), without a hit: at the highest dose activity, negative = less viability, hits mostly cytotoxic | 360,000 compounds, 1.6% hits;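 note: NT is the 2HG producing partner of a matched IDH1 knockdown line; potency is the fitted concentration of half-maximal effect; 0% = DMSO-treated cells and -100% = media-only wells without cells; nearly all actives have a fitted effect of over 55% in size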
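Viability of the 2HG-overproducing fibrosarcoma line after 48 hours of compound exposure at 37 degrees C was determined by luminescence with CellTiter-Glo, and concentration-effect curves were then fitted and categorized.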
* = called active by the depositor; ? = inconclusive; / = no result shown. Sampled rows, rich in hits. Any-hit rate of the full collection: about 19%. Unless noted, calls come from the whole dose curve; as a rule, active = well fitted curve in the direction sought with a large enough effect; inconclusive = small, poorly fitted or top-dose-only effect, or another doubt; inactive = no such curve, though single readings can be large; an effect the other way counts as inactive or inconclusive. Unless noted, % is set by controls: 0 for no effect and ±100 for the full control effect.

SMILES	DT40 TDP1 no CPT	IL1B secr inh	HT1080 IDH1KD tx	DT40 TDP1 CPT	HT1080NT lethal
CCC(c1nnnn1-c1c(C)cccc1C)N1CCN(CCN2CCOCC2)CC1 (centres undefined)	-16%	12	1%	-8%	10%
Cc1cc(C(=O)NNc2ccccc2F)no1	-29%	3	2.6µM*	-24%	5.2µM*
COc1cc(/C=C/C(=O)c2ccc(O)cc2)ccc1OCC#N	10µM*	?	16%	8.2µM*	24%
C/C(=N\NC(=O)C1CC1c1ccccc1)c1cccc([N+](=O)[O-])c1 (centres undefined)	?	6	-14%	?	-25%
COc1ccc(-n2nc(C(=O)NCC(=O)NCCCN3CCOCC3)c3ccccc3c2=O)cc1OC	-6%	4	10%	0%	12%
O=C(Nc1cccc(S(=O)(=O)Nc2ccc(Cl)cc2)c1)c1ccc[n+]([O-])c1	-14%	9	-3%	-4%	-4%
Cc1cc(C(=O)NNC(=O)NC(C)C)no1	-6%	10	1%	6%	19%
C=CCNC(=O)CC(=O)N/N=C/c1cccs1	-12%	0	1%	-3%	3%
CCOC(=O)C1(CCOc2ccccc2)CCN(Cc2ccc(C)o2)CC1	?	5	-3%	?	-7%
COc1ccc(NC(=O)c2ccc(-c3ccc(-c4noc(C)n4)cc3C)cc2)cc1OCCN(C)C	2.6µM*	/	/	5.2µM*	/
COc1ccc(CN(C)c2ccc(-c3nc(C)no3)cc2[N+](=O)[O-])cc1	8.2µM*	/	/	10µM*	/
CCOC(=O)CSc1nc2ccc(NC(=O)COc3ccccc3C)cc2s1	-23%	/	/	-14%	/
CCOC(=O)[C@]12CCCC=C1N(CCC1=CCCCC1)C(=O)[C@H](CC(=O)NCc1ccccc1)C2	16µM*	-8	?	?	?
Cc1ccc(C(=O)OCCc2sc[n+](Cc3ccccc3)c2C)cc1	-3%	17	16%	-3%	13%
Cc1ccc(S(=O)(=O)N(C)C)cc1NC(=O)c1cc(S(=O)(=O)N2CCCCC2)ccc1N1CCOCC1	12µM*	-19	-1%	?	-6%
Cc1ccc(C2=CSC3=NNC4(CCCCC4)NN23)cc1	23µM*	0	-16%	?	-6%
O=C(Nc1ccc2nc3n(c(=O)c2c1)CCCC3)c1cccc(F)c1	-21%	-2	3%	-30%	2%
CCN(CC)S(=O)(=O)c1ccc(/C=C/C(=O)OCC(=O)NCc2cccs2)cc1	?	11	-14%	21µM*	-4%
CCOC(=O)/C(C)=N/Nc1nc(-c2ccc(NC(C)=O)cc2)cs1	?	-24	-26%	?	-21%
COC(=O)c1ccc(C(=O)OC)c(NC(=S)N2CCCC(C)C2)c1 (centres undefined)	-3%	-1	18%	1%	20%
COc1ccc(Cl)cc1NC(=O)CSc1nnc(Cc2cccn2C)n1-c1ccc(F)cc1	?	-8	-26%	26µM*	?
COc1cc(/C=N/NC(=O)NC23CC4CC(CC(C4)C2)C3)ccc1OCC(N)=O	8.2µM*	-8	2%	?	-5%
O=C(CSC1=NC2(CCCCCC2)N=C1c1ccccc1)Nc1ccc2c(c1)OCCO2	?	-75*	?	?	?
Cc1ccc(-n2nc(C)c3c2C(Br)C(C)(C)CC3=O)nc1 (centres undefined)	-33%	0	2%	?	1%
N#CC1=C(Nc2ccccc2Cl)SC2(CCCC2)NC1=O	18µM*	-5	?	16µM*	2%
SMILES	DT40 TDP1 no CPT	IL1B secr inh	HT1080 IDH1KD tx	DT40 TDP1 CPT	HT1080NT lethal
O=c1nc2ccccc2c2n1C[C@H](CN1CCN(c3ccccc3)CC1)N2	4%	/	/	6%	/
COc1ccc(-c2nc(S(=O)(=O)c3ccc(Cl)cc3)c(NCc3ccccc3)o2)cc1	?	/	/	16µM*	/
CC1(O)CC(c2ccc(Cl)cc2)=NN1C(=O)c1ccc(Cl)cc1 (centres undefined)	16µM*	-9	-8%	10µM*	-9%
O=[N+]([O-])c1ccc(N2CCN(c3ccc(F)cc3)CC2)cc1	-12%	-24	-3%	-5%	0%
Cc1ccc(C)c(N(C(=O)c2nsc(Cl)c2Cl)C(C(=O)NC2CCCC2)c2ccc(O)cc2)c1 (centres undefined)	?	-71*	-16%	?	-24%
COc1ccc(N2C(=O)CC(NNc3ncc(Cl)cc3Cl)C2=O)cc1 (centres undefined)	15µM*	18	-9%	15µM*	-5%
N#CCc1ccc(OC(=O)c2ccncc2)cc1	-9%	4	1%	-9%	-1%
COc1cc(NC(=O)C(c2ccccc2)c2ccccc2)c(C(=O)O)cc1OC	9%	16	1%	-3%	0%
Clc1ccc(-c2csc3ncnc(Cl)c23)cc1	16µM*	-89*	-7%	?	-10%
O=C1CC(c2cc([N+](=O)[O-])ccc2Cl)c2c(ccc3ccccc23)N1 (centres undefined)	15µM*	18	?	16µM*	?
CCC(=O)NNC(=S)NC(=O)c1ccc(C)cc1	10µM*	-61*	-25%	?	-4%
COc1ccc(CNc2ncnc3cc(Cl)ccc23)cc1OC	13µM*	0	-23%	?	-18%
Cc1ccc(Cn2c(=O)n(-c3ccccc3)c(=O)c3ccc(C(=O)NCc4ccco4)cc32)cc1	?	21	-19%	12µM*	-25%
CC(=O)N1CCC2(CC1)CC(=O)c1cc(Cl)ccc1O2	-16%	16	8%	-15%	4%
COc1ccccc1Sc1nc(-c2ccccc2)ncc1OC	21µM*	22	-14%	?	1%
Cc1cnc(C(=O)OCC(=O)Nc2c(Cl)cc(Cl)cc2Cl)cn1	-1%	-1	7%	-2%	9%
O=C(NC1CCCCC1)c1ccc2c(c1)N(Cc1ccccc1Cl)C(=O)c1ccccc1S2	?	/	/	-20%	/
CCOC(=O)Cn1nc(C)c(NC(=O)c2cccc([N+](=O)[O-])c2)c1C	3%	-10	?	11%	15%
CCCCOC(=O)c1ccc(NC(=O)c2ccccc2OC)cc1	?	0	-21%	21µM*	-2%
CCc1cccc(NS(=O)(=O)c2ccc3c(c2)n(C)c(=O)n3C)c1	9.2µM*	-26	-16%	10µM*	-12%
